High-throughput results from PubChem.
N370S GC mod – qHTS Assay for Inhibitors and Activators of N370S glucocerebrosidase as a Potential Chaperone Treatment of Gaucher Disease. N370S GC spleen homogenate, 4MU-glucoside fluorescence. actives 0.092% (n = 330,000). Potency, µM (doses to about 59.4 µM), for inactives: top-dose activity change, negative = inhibition, hits mostly inhibitors;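 also: potency is read from the fitted curve at half-maximal effect; 0% = full enzyme activity and -100% = no enzyme basal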
aGlu spleen mod – qHTS Assay for Inhibitors and Activators of Human alpha-Glucosidase From Spleen Homogenate; Lysosomal alpha-glucosidase (Homo sapiens), P10253; human spleen homogenate, 4-MU-alpha-glucoside fluorescence; Potency, µM (series often up to 79.9 µM), inactives show at the top dose activity change, negative = inhibition, most hits filed as inhibitors; actives 0.006% (n = 240,000); AID 2112, 2009;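 also: potency is read from the fitted curve at half-maximal effect; 0% = enzyme with vehicle and -100% = no enzyme basal signal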
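Enzyme source: human spleen homogenate, 1 ug/well. Buffer 50 mM citric acid/K phosphate pH 5.0, 0.01% Tween-20. 4-MU-alpha-glucoside 1 mM; 37 C x 40 min; NaOH/glycine stop; fluorescence.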
GAA glycogen mod – qHTS Assay for Inhibitors and Activators of Human alpha-Glucosidase Cleavage of Glycogen. Lysosomal alpha-glucosidase (Homo sapiens), P10253. recombinant GAA, glycogen substrate, Amplex Red glucose oxidase fluorescence. Potency, µM (titrated, usually from 76.4 µM), for inactives: at the top dose activity change, negative = inhibition, most hits filed as inhibitors. actives 0.38% (n = 300,000). AID 2100, 2009;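 also: potency is read from the fitted curve at half-maximal effect; 0% = full enzyme reaction and -100% = no-enzyme basal signal; the screen sought inhibitors and activators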
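Recombinant enzyme (4 nM final) with compounds titrated up to 77 uM and bovine liver glycogen (30 ug) in citrate pH 5.0, 0.01% Tween-20, 37 C 40 min. Released glucose detected by Amplex Red/glucose oxidase (Ex 573/Em 610); AC50 from Hill fits.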
GAA inh – qHTS Assay for Inhibitors of Human alpha-Glucosidase as a Potential Chaperone Treatment of Pompe Disease | Lysosomal alpha-glucosidase (Homo sapiens), P10253 | purified human GAA, 4-MU-alpha-glucoside fluorescence | Potency, µM (doses to about 76.9 µM), for the others: at the top dose activity change, negative = inhibition, hits mostly inhibitors | actives 0.005% (n = 200,000);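 also: potency is read from the fitted curve at half-maximal effect; plate controls were uninhibited enzyme wells for no effect and no-enzyme background for full effect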
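Compounds are titrated up to 77 uM against 4 nM human enzyme. Substrate 4-methylumbelliferyl-alpha-D-pyranoside (400 uM) reacts 20 min at room temperature in pH 5.0 buffer; liberated 4-methylumbelliferone is read at 440 nm.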
GLA inh pH 4.5 – qHTS Assay for Inhibitors of Human alpha-Galactosidase at pH 4.5. 230,000 tested, under 10 active. activity change, negative = inhibition, % at 105 µM. purified enzyme, 4-MU-alpha-Gal fluorescence, pH 4.5;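 also: 0% = full activity with enzyme and -100% = basal without enzyme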
Target sequence (P06280 whole entry, looked up): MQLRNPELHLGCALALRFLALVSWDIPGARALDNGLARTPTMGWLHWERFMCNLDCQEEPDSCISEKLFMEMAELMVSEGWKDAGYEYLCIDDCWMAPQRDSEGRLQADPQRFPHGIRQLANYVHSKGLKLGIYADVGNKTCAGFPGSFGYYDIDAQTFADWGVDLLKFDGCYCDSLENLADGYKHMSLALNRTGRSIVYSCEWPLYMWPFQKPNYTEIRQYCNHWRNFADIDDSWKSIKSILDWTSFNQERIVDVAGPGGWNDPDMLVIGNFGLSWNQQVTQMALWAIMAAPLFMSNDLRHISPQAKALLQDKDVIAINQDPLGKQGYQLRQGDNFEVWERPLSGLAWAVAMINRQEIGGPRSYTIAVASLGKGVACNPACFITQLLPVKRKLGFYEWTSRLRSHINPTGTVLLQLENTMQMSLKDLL
GLA spleen mod – qHTS Assay for Inhibitors and Activators of Human alpha-Galactosidase From Spleen Homogenate | Alpha-galactosidase A (Homo sapiens), P06280 | human spleen homogenate, 4MU-alpha-Gal fluorescence, 40 min | Potency, µM (series often up to 80 µM), for inactives: top-dose activity change, negative = inhibition, most hits filed as inhibitors | actives 0.008% (n = 240,000);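 also: potency is read from the fitted curve at half-maximal effect; 0% = enzyme with vehicle and -100% = no enzyme basal signal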
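Human spleen homogenate (1 ug) as enzyme source, 4-methylumbelliferyl-alpha-D-galactopyranoside 1 mM final, citrate/phosphate pH 5.0 with 0.01% Tween-20. Compounds 40 min at 37C, NaOH/glycine stop; fluorescence Ex 365/Em 440, Hill-fit AC50.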
* = called active by the depositor; [ ] = another dose, or the depositor's remark. Sampled rows, rich in hits. Any-hit rate of the full collection: about 0.41%. Calls follow the shape of the dose curve; as a rule, active = well fitted curve in the direction sought with a large enough effect; inconclusive = small, poorly fitted or top-dose-only effect, or another doubt; inactive = no such curve, though single readings can be large; an effect the other way counts as inactive or inconclusive.

`CCNc1ccc(C(=O)O)cc1N` gave N370S GC mod -6.4%, aGlu spleen mod 2.2%, GAA glycogen mod inconclusive, GAA inh 2.3%, GLA inh pH 4.5 -16.0 and GLA spleen mod 1.8%.
COc1ccc2c(c1)C(=O)[C@H](OC(=O)N[C@H](C)C1CCCCC1)[C@@H](c1ccc(OC)c(Br)c1)O2 was read as N370S GC mod 8.8%, aGlu spleen mod -1.7%, GLA inh pH 4.5 -7.3 and GLA spleen mod 7.5%.
Screening O=S(=O)(c1ccc(Cl)cc1)N1CCN(c2nc(-c3cccs3)nc3ccccc23)CC1 returned N370S GC mod 0.447µM*, aGlu spleen mod 5.5%, GAA glycogen mod -7.4%, GAA inh inconclusive, GLA inh pH 4.5 -9.2 and GLA spleen mod 9.9%.
`COc1ccccc1N1C(=O)N(C(C)=O)C2C1Nc1ccccc1N2C` (stereo unspecified) gave N370S GC mod 0.2%, aGlu spleen mod -1.6%, GAA glycogen mod 35.5µM*, GAA inh -7.5%, GLA inh pH 4.5 -0.5 and GLA spleen mod 0.1%.
CS(=O)(=O)c1ccc2c(c1)sc1nc(=O)c(/C=C3/C=CC(=O)C(O)=C3)c(N)n12 was read as N370S GC mod -14.4%, aGlu spleen mod -11.8%, GAA glycogen mod 8.91µM*, GAA inh inconclusive, GLA inh pH 4.5 -21.3 and GLA spleen mod -5.7%.
Screening C/C(CC(=O)Nc1ccc(Cl)c(Cl)c1)=N\NC(N)=S returned N370S GC mod 4.1%, aGlu spleen mod -9.6%, GAA glycogen mod 7.94µM*, GAA inh -11.6%, GLA inh pH 4.5 1.1 and GLA spleen mod 3.5%.
`CC(=O)N1CCN(CC(=O)Nc2cc([N+](=O)[O-])ccc2Cl)CC1` gave N370S GC mod -9.2%, aGlu spleen mod 3.0%, GAA glycogen mod -0.1%, GAA inh 4.0%, GLA inh pH 4.5 -2.4 and GLA spleen mod 4.2%.
NC(=O)[C@@H]1CCCN1C(=O)C(Cc1cnc[nH]1)NC(=O)C1CCC(=O)N1 (stereo partly specified) was read as N370S GC mod -2.2%, aGlu spleen mod -4.5% and GLA spleen mod -7.4%.
Cc1ccc(CNC(=O)CN(c2cc(C)cc(C)c2)S(=O)(=O)c2c(C)[nH]c(=O)[nH]c2=O)cc1 was read as GAA glycogen mod -12.9%[76.3 µM].
Screening C(=N\N1CCN(C2c3ccccc3-c3ccccc32)CC1)/c1ccncc1 returned N370S GC mod -11.9%, aGlu spleen mod -5.1%, GAA glycogen mod -9.5%, GAA inh 2.5%, GLA inh pH 4.5 -6.5 and GLA spleen mod -1.5%.
CCOc1ccc(Nc2nc(Cc3nnc(SCC(=O)NCC4CCCO4)n3C)cs2)cc1 (stereo unspecified) was read as N370S GC mod 3.8%, aGlu spleen mod -8.2%, GAA glycogen mod 11.2µM*, GAA inh -2.9%, GLA inh pH 4.5 8.2 and GLA spleen mod -6.7%.
`C=C(C)C(=O)OCCOCC` gave N370S GC mod -17.3%, aGlu spleen mod 2.6% and GLA spleen mod 0.3%.
COc1ccc(N(CC(=O)NC2CCCC2)S(=O)(=O)c2c(C)[nH]c(=O)[nH]c2=O)cc1 was read as N370S GC mod 8.91µM*, aGlu spleen mod -2.1%, GAA glycogen mod -0.6%, GAA inh -0.4%, GLA inh pH 4.5 0.0 and GLA spleen mod 1.5%.
Screening Cc1ccnc(Nc2nc(-c3ccc(O)c(O)c3)cs2)c1 returned N370S GC mod 1.3% and GAA glycogen mod 6.31µM*.
O=C(OCCN=C1NS(=O)(=O)c2ccccc21)C1CC(=O)N(c2ccc3ccccc3c2)C1 (stereo unspecified) was read as N370S GC mod 3.55µM*, aGlu spleen mod -5.0%, GAA glycogen mod -1.9%, GAA inh inconclusive, GLA inh pH 4.5 -2.7 and GLA spleen mod 2.8%.
`O=C(NNc1cccc(Cl)n1)c1c(Cl)cccc1Cl` gave N370S GC mod 6.6%, aGlu spleen mod -28.6%, GAA glycogen mod 8.91µM*, GAA inh 8.2%, GLA inh pH 4.5 8.8 and GLA spleen mod 0.3%.
Cc1cc(C)cc(N(CC(=O)NC2CCCC2)S(=O)(=O)c2c(C)[nH]c(=O)[nH]c2=O)c1 was read as N370S GC mod 3.55µM*, aGlu spleen mod 2.5%, GAA glycogen mod 5.8%, GLA inh pH 4.5 2.1 and GLA spleen mod 8.0%.
O=C1NN(c2ccc(Cl)c(Cl)c2)C(=O)/C1=C/c1cccc(OC(=O)c2cccs2)c1 was read as N370S GC mod 7.4%, aGlu spleen mod -8.9%, GAA glycogen mod -20.8%, GAA inh -2.3%, GLA inh pH 4.5 0.7 and GLA spleen mod -1.5%.
`C/C=C/c1cc(CN2CCN(c3ccccc3)CC2)c(O)c(OC)c1` gave N370S GC mod -8.4%, aGlu spleen mod 1.2%, GAA glycogen mod inconclusive, GAA inh 6.0%, GLA inh pH 4.5 -11.0 and GLA spleen mod 3.3%.
For Cn1sc(=O)n(Cc2ccccc2)c1=O the results were N370S GC mod -2.6%, aGlu spleen mod 9.8% and GLA spleen mod 20.5%.
`CCOc1cccc(CNc2ccc(O)cc2)c1OCc1ccccc1Cl` gave N370S GC mod 7.6%, aGlu spleen mod -2.2%, GAA glycogen mod 6.31µM*, GAA inh -1.2%, GLA inh pH 4.5 -2.7 and GLA spleen mod 4.9%.
Screening [O-]/[N+](=C\c1ccccc1)[C@@H]1CCCC[C@@H]1/[N+]([O-])=C/c1ccccc1 returned N370S GC mod -0.8%, aGlu spleen mod 2.5%, GAA glycogen mod 39.8µM*, GAA inh 6.7%, GLA inh pH 4.5 -9.1 and GLA spleen mod 6.0%.
COC(=O)c1ccccc1S(=O)(=O)N1CCc2nc(COc3ccccc3)c3c(c2C1)CO[C@@H](C)C3 was read as N370S GC mod 2.2%[12.8 µM], aGlu spleen mod -0.7%[17.4 µM], GLA inh pH 4.5 -10.1 and GLA spleen mod -3.7%[17.5 µM].
Screening Oc1cccc(/C=N/Nc2cc(N3CCCC3)nc(N3CCCC3)n2)c1 returned N370S GC mod -18.3%, aGlu spleen mod -6.8%, GAA glycogen mod -2.7%, GAA inh 0.7%, GLA inh pH 4.5 -1.5 and GLA spleen mod -5.2%.
`COc1ccc(N2C(=O)C(Cl)=C(Nc3c(C)n(C)n(-c4ccccc4)c3=O)C2=O)cc1` gave N370S GC mod -1.7%, aGlu spleen mod 1.8%, GAA glycogen mod 25.1µM*, GAA inh 5.6%, GLA inh pH 4.5 -14.0 and GLA spleen mod -1.9%.
COc1ccc(-c2nc3ccccn3c2NCc2ccc3c(c2)OCO3)cc1 was read as N370S GC mod -26.2%, aGlu spleen mod -12.4%, GAA glycogen mod 8.84µM*, GAA inh -1.7%, GLA inh pH 4.5 -0.8 and GLA spleen mod 0.8%.
